Shown is part of a subset that was picked to be rich in hits.
Cruzain inh noDet – cruzain (T. cruzi) inhibition without detergent; 200,000 tested, 2.3% active; Potency, µM, most hits filed as inhibitors; P25779; purified cruzain, Z-FR-AMC fluorescence, no detergent; also: nearly all actives have a fitted effect of over 40% in size
Target sequence (P25779 123-467 limits assumed): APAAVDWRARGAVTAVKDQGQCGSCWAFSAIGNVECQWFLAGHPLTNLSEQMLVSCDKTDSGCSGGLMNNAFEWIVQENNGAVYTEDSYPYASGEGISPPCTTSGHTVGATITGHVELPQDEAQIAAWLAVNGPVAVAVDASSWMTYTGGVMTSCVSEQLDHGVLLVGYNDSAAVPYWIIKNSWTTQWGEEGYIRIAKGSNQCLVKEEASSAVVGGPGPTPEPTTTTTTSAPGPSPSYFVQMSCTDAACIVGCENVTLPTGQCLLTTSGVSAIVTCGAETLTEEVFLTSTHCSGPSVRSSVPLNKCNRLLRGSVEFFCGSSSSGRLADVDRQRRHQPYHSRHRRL
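Detergent-free condition (0.00005% Triton X-100) in acetate buffer pH 5.5 with DTT. 1.5 nM enzyme and compound were pre-mixed 15 min, then 2 uM Z-FR-AMC substrate added; reaction progress from fluorescence change between first and third reads (60 s).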
Giardia FBPA inh – inhibitors of Giardia lamblia fructose-1,6-bisphosphate aldolase. purified Giardia FBPA. Potency, µM (highest dose often 59.6 µM), hits mostly inhibitors. AID 2451. 290,000 tested, 0.71% active; also: nearly all actives have a fitted effect of over 55% in size
Target sequence (A8B2U2 whole entry, looked up): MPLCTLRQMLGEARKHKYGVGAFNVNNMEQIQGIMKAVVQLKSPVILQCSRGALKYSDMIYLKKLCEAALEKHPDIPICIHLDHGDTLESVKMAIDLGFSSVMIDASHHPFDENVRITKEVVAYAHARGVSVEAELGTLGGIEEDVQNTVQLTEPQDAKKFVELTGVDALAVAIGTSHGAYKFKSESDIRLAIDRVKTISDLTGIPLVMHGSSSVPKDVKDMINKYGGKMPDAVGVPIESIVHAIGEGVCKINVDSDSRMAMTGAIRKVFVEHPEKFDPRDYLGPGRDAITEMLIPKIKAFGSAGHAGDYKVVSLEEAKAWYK
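40 nM FBPA preincubated 10 min at RT with compound (up to 57.5 uM final), then substrate plus GAPDH/TPI/NAD/arsenate coupling and diaphorase/resazurin added. Fluorescence read after 20 min at RT, 525/598 nm.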
Cruzain Triton – inhibitors of Trypanosoma cruzi cruzain with detergent | P25779 | purified cruzain, Z-FR-AMC fluorescence, 0.01% Triton | Potency, µM, hits mostly inhibitors | 200,000 tested, 0.43% active | AID 1478; also: nearly all actives have a fitted effect of over 40% in size
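Sodium acetate buffer (100 mM, pH 5.5) containing 5 mM DTT and 0.01% Triton X-100 hosted 1.5 nM cruzain and test compound for 15 min at room temperature. Cleavage of 2 uM Z-FR-AMC was then tracked by fluorescence.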
Hits are given with their value; . = inactive; ? = inconclusive; / = not tested or not shown; ! = not confirmed by another sample; [ ] = another dose, or the depositor's remark. Calls follow the shape of the dose curve; as a rule, active = well fitted curve in the direction sought with a large enough effect; inconclusive = small, poorly fitted or top-dose-only effect, or another doubt; inactive = no such curve, though single readings can be large; an effect the other way counts as inactive or inconclusive.

SMILES	Cruzain inh noDet	Giardia FBPA inh	Cruzain Triton
O=C(Cn1cc(C(=O)c2ccccc2)c(=O)c2cc3c(cc21)OCCO3)Nc1ccc(F)c(F)c1	.	/	.
COc1ccc2c(c1)n([O-])c1c([n+]2=O)CCC1	/	.	/
Cc1cccc2sc(N(CCCN(C)C)C(=O)c3ccc(S(=O)(=O)N4CCc5ccccc5C4)cc3)nc12	/	.	/
COc1ccc(N=Cc2[nH]c3ccccc3c2O)cc1	/	14µM	/
CN(C)c1ccc(C(=C2C=CC(=[N+](C)C)C=C2)c2ccccc2)cc1	25µM!	.	.
CN(CC(=O)Nc1cccc(S(=O)(=O)N(C)C)c1)Cc1ccccc1	/	.	/
CCCCCCCC1=Cc2ccccc2C(C(C(C)=O)C(=O)OC)N1C(=O)OC (stereo not given)	/	.[12.9 µM]	/
CCOc1ccccc1N(C)C(=O)c1c2c(nc3ccccc13)C(=O)N(C1CCCCC1)C2	.	/	.
COc1ccc(C2CC(=O)Nc3c2c(=O)[nH]c2nc4ccccc4n32)cc1 (stereo not given)	.	/	.
COC(=O)CCCC1=CC2=CC(=O)C(C)(OC(=O)c3cccs3)C(=O)C2=CN1CCc1c[nH]c2ccccc12 (stereo not given)	/	0.45µM	/
CN(C)CCOC(=O)c1ccc(N)cc1	.	/	.
Cc1coc2c1C(=O)C(=O)c1c-2ccc2c1CCCC2(C)C	.	18µM!	.
Nc1nc(-c2ccco2)c(-c2ccco2)s1	.	?	.
Cc1ccc(C)n1NC(=O)c1ccc(Cl)cc1	.	.	.
N#C/C(=C\Nc1ccccn1)C(=O)c1ccco1	.	/	.
Cc1coc2c1C(=O)C(=O)c1c-2ccc2c(C)cccc12	/	1.3µM	/
CCn1c(=O)c2cc(C(=O)N(C)c3cc(C)ccc3C)sc2c2ccccc21	.	/	.
Cc1ccc(C(=O)Nc2nnc(S(=O)(=O)N3CCCCCC3)s2)cc1	.	.	.
O=S(=O)(Nc1ccc(-c2ccc(N3CCCC3)nn2)cc1)c1cc(F)ccc1F	.	/	.
Cc1cc(NC(=O)CS(=O)(=O)c2cn(Cc3ccccc3Cl)c3ccccc23)no1	25µM	.	.
COc1ccc(C(CC(=O)Nc2ccc(F)cc2)c2ccccc2)cc1 (stereo not given)	.	.	.
O=C(Cn1cnc2cc([N+](=O)[O-])ccc2c1=O)Nc1ccc2c(c1)CCC2	16µM	.	.
Cc1cc(C)nc(SCc2nnc(SCC(=O)Nc3nc(-c4ccccc4)cs3)n2-c2ccccc2)n1	?	.	.
COc1ccc(C(=O)c2coc(-c3ccccc3C(=O)O)c2C(=O)O)cc1	.	.	.
Cc1cccc(NC(=O)CSc2nc3ccc(NC(=O)COc4ccc(Cl)cc4)cc3s2)c1	7.9µM	/	.
SMILES	Cruzain inh noDet	Giardia FBPA inh	Cruzain Triton
COc1ccccc1N=Cc1nc(-c2ccccc2)oc1OC(C)=O	20µM	.	25.1µM
O=C(Cn1c2ccccc2c(=O)c2ccccc21)N/N=C/c1cc([N+](=O)[O-])ccc1N1CCCCCC1	6.31µM	.	.
Cc1nc(COC(=O)c2ccc(CO)cc2)cs1	.	.	.
N#Cc1ccc(-c2csc(NC(=O)c3ccc(N4C(=O)CCC4=O)cc3)n2)cc1	/	.	/
Cc1ccccc1Cn1cc(S(=O)(=O)c2ccc(F)cc2)c(=O)c2cc3c(cc21)OCO3	.	/	.
O=C(O)CCCC/C=C\C[C@@H](O)/C=C/C=C/C=C\[C@@H](O)CCCC(=O)O	3.98µM	.	12.6µM
O=C1N/C(=N\c2ccccn2)SC1Cc1ccccc1Cl (stereo not given)	/	.	/
Clc1ccc(OCCn2cnc(Cl)c2Cl)cc1	/	.	/
O=C(Cn1cnc2ccccc2c1=O)Nc1ccc2c(c1)CCC2	.	.	.
Fc1ccccc1-n1ncc2c1ncn1nc(Cc3ccccc3)nc21	.	/	.
CCCC(C)C(=O)Nc1nc(C)c(-c2csc(Nc3cc(OC)ccc3OC)n2)s1 (stereo not given)	?	.	.
CCOCCCNC(=S)NCCNc1nc2c(C)cccc2cc1C#N	?	.	.
Cc1ccc(C)n1NC(=O)c1ccc(Cl)cc1Cl	13µM	.	.
COc1cc2c(cc1NC(=O)CSc1nc3ccccc3[nH]1)oc1ccccc12	25µM	/	.
Cc1cc(/C=N/NC(=O)Cn2c3ccccc3c(=O)c3ccccc32)c(C)n1-c1ccc(Cl)cc1	3.16µM	.	.
COc1ccccc1-n1c(SCc2cc(=O)oc3cc(O)ccc23)nc2ccccc2c1=O	25µM	.	.
O=C(O)CO	/	.	/
O=C(N1CCOCC1)C1(c2ccccc2)CCNCC1	.	/	.
COc1ccccc1NC(=S)NC1CCC(CC2CCC(NC(=S)Nc3ccccc3OC)CC2)CC1 (stereo not given)	4µM	.	.
Cc1ccc(NC(=O)c2oc3ccc(S(=O)(=O)N4CCCCC4)cc3c2C)cc1C	.	/	.
Cc1cccc(NC(=O)CSc2nc3ccc(NC(=O)CSc4nnnn4-c4ccccc4)cc3s2)c1C	?	.	.
CC(=O)c1[nH]c(C)c(C(=O)NCc2ccc(Cl)cc2)c1C	.	/	.
COc1ccc(/C=C(\C#N)C(=O)OCC(=O)NCc2ccccc2)cc1	32µM	.	.
COc1ccc(-n2c(Cc3cccn3C)nnc2SCC(=O)Nc2ccc(C)cc2)cc1	.	.	.
COc1ccc(N=CC2=C(O)c3ccccc3C2=O)cc1	.	.	.
SMILES	Cruzain inh noDet	Giardia FBPA inh	Cruzain Triton
COC(=O)COc1cccc(-n2cnnn2)c1	.	.	.
O=C(O)CC1OCC=C2CN3CCC45c6ccccc6NC4C1C2CC35 (stereo not given)	/	.	/
Cc1cccc(N2CC(C(=O)Nc3nnc(SCC(=O)Nc4cc(C)on4)s3)CC2=O)c1 (stereo not given)	10µM	.	.
CCCN1C(=O)C(Cc2nc3ccccc3c(=O)n2CC)c2cc(Br)ccc21 (stereo not given)	?	/	.
Cc1cccc2cc(C#N)c(NCCNS(=O)(=O)c3ccccc3)nc12	/	.	/
O=C(O)CSc1nc2ccc(NC(=O)COc3ccc(Cl)cc3)cc2s1	.	/	.
O=C(N/N=C/c1ccc(OCCCF)cc1)c1cc(OCC(F)(F)F)ccc1OCC(F)(F)F	25µM	.	.
CCSc1nnc(NC(=O)c2csc3c2CCCC3)s1	?	.	.
O=[N+]([O-])c1cc(-c2nc(-c3ccccc3)no2)ccc1NCc1cccnc1	.	/	.
O=c1c2ncn([C@@H]3O[C@@H]4COP(=O)(O)O[C@H]4[C@H]3O)c2nc2[nH]c(-c3ccccc3)cn12	/	.	/
Nc1ccc(C2=Nc3cccc4cccc(c34)N2)cc1	3.2µM	.	.
O=C(CSc1nc2c(c(=O)[nH]1)CN(Cc1ccc3c(c1)OCO3)CC2)Nc1cccc(Cl)c1	.	/	.
C[C@H](CC(C#N)(c1ccccc1)c1ccccc1)N1CCCCC1	.	/	.
CCOc1ccc(N(C)C(=O)c2oc(=O)c3ccccc3c2-c2ccccc2)cc1	.	/	.
Cc1cccc(N2CC(C(=O)Nc3nnc(SCc4cccnc4)s3)CC2=O)c1 (stereo not given)	/	.	/
